Results on 60 compounds are retold here after PubChem BioAssay AID588689 (Southern Research Specialized Biocontainment Screening …, 2011).

For this test, the target named is Genome polyprotein (Dengue virus type 2 (strain 16681-PDK53)) (UniProt P29991). As to the kind of experiment: Dengue-2 NS5 methyltransferase inhibitors, primary screen, biochemical, confirmation dose response (AID 588689). The following applies: Dengue-2 NS5 methyltransferase capping enzyme assay, at 25 µM, stronger effect = higher value.
Setting [1] is: measured here: pilot screen replicate inhibition.

One may read the inhibition as the relative decrease from the control value, in per cent.

The structures appear in SMILES notation. The whole screen tested about 340,000 compounds, of which about 1,000 (0.29%) were called active. Cut-off read from the data, not from the text of the source: inconclusive = inhibition above about 29% without an active follow-up result; inactive = below that. Not all results are given here. Entries with a potency or affinity are not part of this list.

On to `COc1ccc(C2CC(c3ccccc3)=NN2c2ccc(C(N)=O)cc2)cc1` (stereo not drawn), for which the inhibition is -4.66% (inactive).

As for `COc1ccc(C2CC(c3ccccc3)=NN2c2ccc(N)cc2)cc1` (stereo not drawn), the inhibition was -12.8% (inactive).

`N#C/C(=C\c1cccc(Oc2ccc(C(F)(F)F)cc2[N+](=O)[O-])c1)c1nc2ccccc2[nH]1`: the inhibition is -4.47% (inactive).

`CCN(CC)C(=O)c1ccc(NS(=O)(=O)c2ccc(/C=C/C(=O)O)cc2)cc1`: the inhibition is 2.19% (inactive).

`CC1=C/C(=C(\c2ccc(O)c(C)c2)c2ccccc2S(=O)(=O)O)C=CC1=O`: the inhibition was 0.65% (inactive). For the same compound, under setting [1], the inhibition worked out at 3.04%.

Take `CC1=CC(=O)C=C/C1=C(/c1ccc(O)cc1C)c1ccccc1S(=O)(=O)O`: the inhibition is -1.47% (inactive).

On to `CC1=C/C(=C(/c2ccc(O)c(C)c2)c2ccccc2S(=O)(=O)O)C=CC1=O`, for which the inhibition is -1.1% (inactive).

For `Cc1cc(C(=O)CS(=O)(=O)c2ccccc2)cc(C)c1O`, the inhibition is -11.8% (inactive).

In the case of `O=C(NC(=O)c1ccccc1)OCCN1C(=O)c2ccccc2C1=O`, the inhibition was -5.92% (inactive).

Turning to `Cc1cc(S(=O)(=O)N2CCOCC2)ccc1OCC(=O)Nc1ccccc1C(F)(F)F`, the inhibition was -3.32% (inactive).

`OCCNc1c2ccccc2nc2ccccc12`: the inhibition was -2.34% (inactive).

As to `OCCNc1nc2ccccc2nc1NCCO`, the inhibition is 15.3% (inactive).

`CC#CCCc1nc2ccccc2c(=O)n1N`: the inhibition is -9.73% (inactive).

Take `COCCCNC(=O)CCc1nc(-c2ccccc2Cl)no1`: the inhibition was -2.35% (inactive).

Regarding `O=C(O)COc1ccc(/C=N/NC(=O)c2cn(-c3ccccc3)nc2-c2ccccc2)cc1`, the inhibition is 5.65% (inactive).

For `CC(C)N1C(=O)CCN(C=O)c2ccccc21`, the inhibition was -9.31% (inactive).

`CCOC(=O)c1sc(N2C(=O)C(O)=C(C(=O)c3ccco3)C2c2ccco2)nc1C` (stereo not drawn): the inhibition was -2.93% (inactive).

Consider `COC(=O)c1sc(N2C(=O)C(O)=C(C(=O)c3ccc(C)o3)C2c2ccc(F)cc2)nc1C` (stereo not drawn), for which the inhibition is -6.35% (inactive).

With `CCOc1ccc(C2C(C(=O)c3ccc(C)o3)=C(O)C(=O)N2c2nc(C)c(C(=O)OC)s2)cc1` (stereo not drawn), the inhibition was 10.7% (inactive).

For `CCOC(=O)c1sc(N2C(=O)C(O)=C(C(=O)c3ccco3)C2c2cccc([N+](=O)[O-])c2)nc1C` (stereo not drawn), the inhibition was -0.32% (inactive).

Consider `COc1ccc(CC(=O)Nc2sc3c(c2C(N)=O)CCCC3)cc1`, for which the inhibition was -5.87% (inactive).

Consider `CCC(C)(C)NC(=O)Cn1c(-c2ccccc2)cc(C(C)=O)c1C`, for which the inhibition was 1.78% (inactive).

With `O=C(CCN1N=C(c2ccccc2)CCC1=O)NCC1CCCO1` (stereo not drawn), the inhibition is 6.81% (inactive).

On to `Cc1nn(-c2ccc3ccccc3c2)c(=O)c2ccccc12`, for which the inhibition is -4.49% (inactive).

With `CSc1nnc(-c2ccccc2N=Cc2c(C)[nH]n(-c3ccccc3)c2=O)c(=O)[nH]1`, the inhibition is 11.5% (inactive).

For the compound `Cc1cc(C)c2nc(N3C(=O)C(O)=C(C(=O)c4ccco4)C3c3ccco3)sc2c1` (stereo not drawn), the inhibition was 1.47% (inactive).

With `Cc1ccc2nc(N3C(=O)C(O)=C(C(=O)c4ccc(C)o4)C3c3cccc(O)c3)sc2c1` (stereo not drawn), the inhibition was 0.73% (inactive).

Regarding `Cc1ccc2nc(N3C(=O)C(O)=C(C(=O)c4ccco4)C3c3ccc(O)cc3)sc2c1` (stereo not drawn), the inhibition is 3.66% (inactive).

On to `Cc1ccc2nc(N3C(=O)C(O)=C(C(=O)c4ccco4)C3c3ccc(C)o3)sc2c1` (stereo not drawn), for which the inhibition was -8.15% (inactive).

For `Cc1nn(CCCC(=O)NCc2ccccc2)c(C)c1[N+](=O)[O-]`, the inhibition is -1.91% (inactive).

Turning to `CCCn1c(N)c(N(CCOC)C(=O)c2ccc([N+](=O)[O-])c(C)c2)c(=O)[nH]c1=O`, the inhibition is -3.56% (inactive).

`COc1ccc(S(=O)(=O)N2CCN(C(=O)Cc3cccs3)CC2)cc1`: the inhibition was -2.65% (inactive).

Consider `CC(C)c1nc2ccc(NC(=O)C3CCCCC3)cc2[nH]1`, for which the inhibition was 4.05% (inactive).

For the compound `O=C(C1=C(O)C(=O)N(CCN2CCOCC2)C1c1ccco1)c1cc2ccccc2o1` (stereo not drawn), the inhibition is -8.02% (inactive).

Turning to `CC(=C/c1ccccc1)/C=N/n1c(-c2ccco2)n[nH]c1=S`, the inhibition is -1.88% (inactive). Moreover, the inhibition under setting [1] is 2.73%.

Take `CC(/C=N/n1c(-c2ccco2)n[nH]c1=S)=C\c1ccccc1`: the inhibition is 1.83% (inactive).

Turning to `O=C(Nc1ccccc1C(=O)O)c1ccc2c(c1)C(=O)N(c1cccc([N+](=O)[O-])c1)C2=O`, the inhibition is 17.6% (inactive).

Consider `Cc1ccc(C(=O)O)cc1NC(=O)c1ccc2c(c1)C(=O)N(c1ccc([N+](=O)[O-])cc1)C2=O`, for which the inhibition was -4.57% (inactive).

`Cc1cc(C(=O)CSc2nnc(N)s2)c(C)n1Cc1ccco1`: the inhibition was -12.5% (inactive).

With `CCc1ccc(N2CCN(C(=O)N3CCOCC3)CC2)cc1`, the inhibition was -8.84% (inactive).

With `COc1ccccc1N1C(=O)C(Cl)=C(N2CCCC2)C1=O`, the inhibition was -1.98% (inactive). Moreover, the inhibition under setting [1] was 0.315%.

Regarding `CCc1ccc(N2C(=O)C(Cl)=C(N3CCCCCC3)C2=O)cc1`, the inhibition is -5.23% (inactive).

As to `CCOc1ccc(N2C(=O)c3ccccc3C2=O)cc1`, the inhibition was 1.62% (inactive).

Turning to `COc1ccc(N2C(=O)C(Cl)=C(N3CCN(Cc4ccccc4)CC3)C2=O)cc1`, the inhibition is -1.61% (inactive).

Regarding `CCOc1ccc(N2C(=O)CC(N3CCOCC3)C2=O)cc1` (stereo not drawn), the inhibition is -2.04% (inactive).

On to `COc1ccc(N2C(=O)C(Cl)=C(N3CCCC3)C2=O)cc1`, for which the inhibition was -10.6% (inactive).

For the compound `COc1ccc(OC)c(N2C(=O)C(Cl)=C(N3CCCCC3)C2=O)c1`, the inhibition is 0.68% (inactive).

Take `COc1cccc(-c2nc3ccc(C(=O)N4CCCC(O)C4)cc3o2)c1` (stereo not drawn): the inhibition is -1.93% (inactive).

In the case of `CSc1ccc(CN(C)C(=O)c2ccc(S(=O)(=O)Nc3c(C)n(C)n(-c4ccccc4)c3=O)cc2)cc1`, the inhibition was -9.48% (inactive).

For `CCOC(=O)CSc1nnnn1-c1cc(OC)ccc1OC`, the inhibition was -2.05% (inactive).

Turning to `C=CC[C@H](CC(=O)NCCO)C(=O)NCCOC(=O)[C@@H](CC=C)Cc1ccc(F)cc1`, the inhibition is -5.62% (inactive).

In the case of `CCCNC(=O)N1C2=NC(C(=O)OC)=C(C(=O)OC)[C@@H]3N(Cc4ccccc4)c4ccccc4[C@]23C[C@H]1CO`, the inhibition was -2.73% (inactive).

`CCOC(=O)C1Nc2ccc(C)cc2C2C=CCC12` (stereo not drawn): the inhibition was 8.8% (inactive).

With `CCCC1Nc2ccc(C(=O)O)cc2C2C=CCC12` (stereo not drawn), the inhibition is 11.1% (inactive).

For the compound `CCOC(=O)c1ccc2c(c1)C1C=CCC1C(C(=O)OCC)N2` (stereo not drawn), the inhibition was 10.8% (inactive).

In the case of `O=C(O)c1ccc2c(c1)C1C=CCC1C(c1ccncc1)N2` (stereo not drawn), the inhibition was -11.1% (inactive).

For the compound `CC(C)CNC(=O)C1Nc2ccc(C(F)(F)F)cc2C2C=CCC12` (stereo not drawn), the inhibition is 2.4% (inactive).

As for `CCOC(=O)C1Nc2ccc(Br)cc2C2C=CCC12` (stereo not drawn), the inhibition is 5.02% (inactive).

With `CC(=O)c1ccc2c(c1)C1C=CCC1C(c1ccncc1)N2` (stereo not drawn), the inhibition was 50.2% (inactive).

On to `O=C(O)C1Nc2ccc(Br)cc2C2C=CCC12` (stereo not drawn), for which the inhibition is 55.7% (inactive).
